According to PubChem BioAssay AID624202 (National Center for Advancing Translational Sciences (NCATS), 2012):
Hit rate of the full screen: of about 380,000 compounds, about 4,000 (1.1%) were called active. Another 3% or so got no clear call; they are omitted. Only a selection was taken, and actives are over-represented in it overall. Unmarked numbers belong to inactive results. The call rests on the fitted dose curve; in most records, active means well fitted activation curve with a large enough effect; inconclusive means small, poorly fitted or top-dose-only effect; inactive means no such curve, though single readings can be large or run the other way.

Assay: qHTS Assay to Identify Small Molecule Activators of BRCA1 Expression; further: nearly all actives have a fitted effect of over 80% in size
Settings: MCF7-BRCA1-FFLuc reporter, luminescence, 48 h; series mostly up to 46.1 µM; activation: at the top concentration
Procedure, shortened: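 48 h compound treatment of MCF7-BRCA1-FFLuc cells (phenol-red free MEM, 37 °C), then 15 min with luciferase substrate and luminescence imaging.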
Potency means the concentration at half of the fitted maximal effect.

SMILES | activation | Potency
Cc1ccc(OCCSc2nc3ccc(NC(=O)COc4ccc(C)cc4)cc3s2)cc1 | 18.4% | 
Cc1cc2nc(SCCN3CCOCC3)[nH]c2cc1C |  | 4.47 µM (active)
Cc1ccc(/C=N/NC(=S)NC2CCCCC2)o1 |  | 4.47 µM (active)
COC(=O)C1=C(c2ccccc2)c2ccccc2S(=O)(=O)N1CC(=O)Nc1ccccc1C(F)(F)F | -3.16% | 
COc1ccc(CCNC(=O)CCCCn2c(=O)c3ccccc3n(Cc3ccccc3)c2=O)cc1OC | 0% | 
COc1cc(OC)c(N(C)C(=O)c2cc3c(=O)oc4ccccc4c3s2)cc1Cl | 0.945% | 
CC1=C(C(=O)Nc2ccccc2)C(c2ccc(C)cc2)n2nc(SCc3ccccc3C)nc2N1 (centres undefined) | 34.1% | 
Cc1ccc(CSc2nnc(-c3cnccn3)n2C)cc1 | 0% | 
COc1ccc(CCn2cc3c(c2-c2ccc(Br)cc2)c(=O)n(C)c(=O)n3C)cc1OC | -7.26% | 
CCOc1ccc(S(=O)(=O)N(CC(=O)NCCSCc2ccc(C)cc2)c2ccccc2)cc1 | 19.9% | 
O=C(Nc1nnc(SCc2c(Cl)cccc2Cl)s1)C1CCCO1 (centres undefined) | 4.62% | 
COc1ccccc1CCNC(=O)c1cccn1-c1nnc(N2CCCCC2)s1 | -17% | 
CCc1ccccc1NS(=O)(=O)c1ccc2nc(-c3ccccc3)[nH]c2c1 | -11.7% | 
CCCN1CN=C(NS(=O)(=O)c2ccc(NC(C)=O)cc2)NC1 | 12.3% | 
COc1ccc(-c2csc(Nc3cccc(C)n3)n2)cc1OC |  | 2.82 µM (active)
O=C(CCC(=O)c1cccs1)NC1CCCCCC1 | 61.2% | 
Oc1ccc(Cl)cc1C1C=C(c2ccc3c(c2)OCO3)NC(c2c(F)cccc2Cl)N1 (centres undefined) | -40.2% | 
COc1ccc(-c2onc3ccc(C(C)=O)cc23)cc1 |  | 8.91 µM (active)
CCS(=O)(=O)n1nc(-c2ccccc2)nc1SCc1ccccc1 |  | 3.98 µM (active)
CN(C(=O)CSc1nc2ccc(NC(=O)COc3ccccc3)cc2s1)c1ccccc1 | -4.92% | 
CCc1nn(CCCC(=O)NCc2ccccc2OC)c(=O)c2cc3occc3n12 | 0.244% | 
Cc1cccc(N2CCN(C(=O)c3oc(=O)c4ccccc4c3-c3ccccc3)CC2)c1C | -3.27% | 
Cc1cc(Nc2cccc(C(F)(F)F)c2)nc2ccc(NC(=O)c3ccc(=O)[nH]c3)cc12 | -55.5% | 
CSCCNC(=O)c1ccc2nc(Cc3ccccc3F)oc2c1 |  | 12.6 µM (active)
O=C(NC(=S)Nc1ccc(Cl)cc1Cl)C1CC1 |  | 3.16 µM (active)
CS(=O)(=O)c1ccc(C(=O)NNC(=O)c2cccs2)cc1 | 1.26% | 
Cc1cc2c(cc1C)C(c1cccc(OC(C)C)c1)CC(=O)N2 (centres undefined) | -12.9% | 

SMILES | activation | Potency
CCOC(=O)CNc1nc(Cl)nc(Nc2ccc(OC)cc2OC)n1 | -30.3% | 
O=C(NCCC1=CCCCC1)c1ccc(-n2cncn2)cc1 |  | 3.16 µM (active)
Cc1ccc(NC(=O)CN2C(=O)CC(C)Sc3ccccc32)c(C)c1 (centres undefined) | -19.1% | 
Cn1cccc1C(=O)OCC(=O)NCCc1ccccc1 | 62.9% | 
O=C(C=CC(=O)Nc1ccc(F)cc1F)Nc1ccc(F)cc1F | 11.6% | 
CCOc1ccc(C(=O)CCN2CCOCC2)cc1 | -34.5% | 
O=C(c1cccs1)N1CCCC(c2nc(-c3ccc(F)cc3)no2)C1 (centres undefined) | 78.6% | 
c1ccc(-c2c[nH]c(-c3ccccc3)c2)cc1 | 41.4% | 
O=C(c1cc(COc2cccc(C(F)(F)F)c2)on1)N1CCSCC1 | -8.73% | 
CCN(CC)C(=O)C1=C(C)N(Cc2ccc(OC)cc2)C(=O)C(CC(=O)NCc2ccco2)C1 (centres undefined) | -12.6% | 
NC(=O)Nc1ccc(/C=C/c2ccnc3ccccc23)cc1 | 9.16% | 
Cc1cc2oc3ccc(NCCC4CCCN4C)cc3c(=O)c2cc1C (centres undefined) | -78% | 
CCS(=O)(=O)n1nc(-c2ccc(OC)cc2)nc1SC | 33.3% | 
CCOC(OCC)c1ccc(/C=C\c2nccc(N)n2)cc1 |  | 3.16 µM (active)
Nc1nonc1C(=O)NCCc1ccccc1 | 4.5% | 
O=C(Nc1ccc2c(c1)OCCO2)C(C1CC1)N1CCC(Cc2ccccc2)CC1 (centres undefined) | -7.79% | 
CCOc1ccc(NC(=O)Nc2cc(C)on2)cc1 |  | 7.94 µM (active)
CCOC(=O)CC1(NC(=O)c2cc(COc3cncc(Cl)c3)on2)CCCCC1 | -2.02% | 
Nc1cc(N)nc(SCc2cccc(F)c2)n1 |  | 12.6 µM (active)
O=C(Nc1ccc(Cl)cc1)c1cnn2c1NC(=C1CC1)C=C2C(F)F | -8.62% | 
COc1ccc(NC(=O)Nc2cccc(-c3noc(C)n3)c2)cc1 | 0% | 
S=C(Nc1cccc(Cl)c1)Nc1ccc2c(c1)OCCO2 |  | 11.2 µM (active)
COc1cc(OC)cc(C(=O)Nc2c(C(=O)Nc3ccc(F)cc3)oc3ccccc23)c1 | -7.38% | 
Cc1ccccc1-c1nnn(CC(=O)c2ccc(S(=O)(=O)N3CCCC3)cc2)n1 | -30.9% | 
COC(=O)c1ccc(/C=C/c2c(-c3ccc(OC)cc3)sc3ccccc23)cc1 | -41.1% | 
COc1ccccc1CNS(=O)(=O)c1cc(Br)cc2c1N(C(C)=O)C(C)C2 (centres undefined) | -12.5% | 
CC(C)CNC(=S)NNC(=O)c1nn(C)cc1Cl | 7.17% | 
